Common to all, as to settings: mRNA level, 48 h; actives raise or lower the signal
Read-out in test [1]: Early growth response protein 1 (EGR1) transcription factor, EGR1 (gene 1958)
The experiment in a line: LTEA_HepaRG_EGR1: Life Technologies and Expression Analysis (LTEA) Assay for Early growth response protein 1 (EGR1) transcription factor using HepaRG (AID 2283490). Summed up:
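Differentiated HepaRG cells in serum-free induction medium exposed 48 hours, duplicate, to 8 half-log concentrations up to 100 uM in 0.5% DMSO. EGR1 mRNA measured by TaqMan qRT-PCR, normalized to ACTB, GAPDH, POLR2A; bidirectional fit versus DMSO.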

Read-out in test [2]: Ezrin (EZR), EZR (gene 7430)
Put plainly: LTEA_HepaRG_EZR: Life Technologies and Expression Analysis (LTEA) Assay for Ezrin (EZR) using HepaRG (AID 2283491). Summed up:
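EZR transcript levels came from Fluidigm qRT-PCR and were normalized to three housekeeping genes after 48 h chemical exposure of HepaRG cells. Dosing used an 8-point half-log series with a 100 uM top concentration in 0.5% DMSO, tested in duplicate; both directions were fitted versus vehicle.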

Read-out in test [3]: Cytochrome P450 3A7 (Homo sapiens) (UniProt P24462)
Put plainly: LTEA_HepaRG_CYP3A7: Life Technologies and Expression Analysis (LTEA) Assay for CYP3A7 using HepaRG (AID 2283492). In a few lines:
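CYP3A7 transcript levels were read by TaqMan qRT-PCR on Fluidigm arrays after 48 h chemical exposure of human HepaRG cells, with housekeeping-gene normalisation. Eight half-log concentrations up to 100 uM in 0.5% DMSO were tested in duplicate.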

Read-out in the next test: CYP3A5 (gene 1577)
The experiment in a line: LTEA_HepaRG_CYP3A5: Life Technologies and Expression Analysis (LTEA) Assay for CYP3A5 using HepaRG (AID 2283493). In a few lines:
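mRNA induction or loss of CYP3A5 assessed in HepaRG after 48 h dosing, 100 uM top concentration, duplicate wells; TaqMan qRT-PCR with ACTB, GAPDH, POLR2A normalization; 0.5% DMSO as negative control.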

Read-out in test [4]: Fatty Acid-Binding Protein 1 (FABP1), FABP1 (gene 2168)
The experiment in a line: LTEA_HepaRG_FABP1: Life Technologies and Expression Analysis (LTEA) Assay for Fatty Acid-Binding Protein 1 (FABP1) using HepaRG (AID 2283494). Summed up: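 Differentiated human HepaRG cells exposed 48 h in serum-free induction medium to eight half-log concentrations up to 100 uM (0.5% DMSO), duplicate. FABP1 mRNA by qRT-PCR, normalised to ACTB, GAPDH, POLR2A; bidirectional fitting against DMSO.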

Read-out in test [5]: Cytochrome P450 4A22 (Homo sapiens) (UniProt Q5TCH4)
Put plainly: LTEA_HepaRG_CYP4A22: Life Technologies and Expression Analysis (LTEA) Assay for Cytochrome P450 4A22 (CYP4A22) using HepaRG (AID 2283495). In a few lines:
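HepaRG, 48 h post-plating -> serum-free induction medium; dosed 48 h, duplicate, 8 conc. (100 uM top, half-log), 0.5% DMSO. Readout: CYP4A22 mRNA by qRT-PCR, ACTB/GAPDH/POLR2A normalization; gain/loss fit relative to DMSO.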

Read-out in test [6]: Cytochrome P450 7A1 (Homo sapiens) (UniProt P22680)
Put plainly: LTEA_HepaRG_CYP7A1: Life Technologies and Expression Analysis (LTEA) Assay for Cytochrome P450 7A1 (CYP7A1) using HepaRG (AID 2283496). In a few lines: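 Gene expression endpoint in human HepaRG liver cells treated for 48 h with test chemicals (up to 100 uM, 0.5% DMSO). Values come from bidirectional concentration-response fitting versus DMSO.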

Read-out in test [7]: Glutathione S-Transferase (GSTA2), GSTA2 (gene 2939)
The experiment in a line: LTEA_HepaRG_GSTA2: Life Technologies and Expression Analysis (LTEA) Assay for Glutathione S-Transferase (GSTA2) using HepaRG (AID 2283497). Summed up: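 Differentiated human HepaRG cells were exposed in duplicate for 48 h in serum-free induction medium, 8 points from 100 uM top in half-log steps, 0.5% DMSO. GSTA2 mRNA was measured by TaqMan qRT-PCR, normalized to ACTB, GAPDH and POLR2A; bidirectional fit versus DMSO.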

Read-out in test [8]: Glutamate-cysteine ligase catalytic (GCLC), GCLC (gene 2729)
The experiment in a line: LTEA_HepaRG_GCLC: Life Technologies and Expression Analysis (LTEA) Assay for Glutamate-cysteine ligase catalytic (GCLC) using HepaRG (AID 2283498). Summed up: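 Differentiated HepaRG cells exposed 48 h in serum-free induction medium, eight-point half-log series topping at 100 uM in 0.5% DMSO, duplicates. GCLC mRNA by qRT-PCR normalized to ACTB, GAPDH and POLR2A, fitted bidirectionally versus DMSO.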

Read-out in test [9]: growth arrest and DNA damage 45 (GADD45G), GADD45G (gene 10912)
Put plainly: LTEA_HepaRG_GADD45G: Life Technologies and Expression Analysis (LTEA) Assay for growth arrest and DNA damage 45 (GADD45G) using HepaRG (AID 2283499). In a few lines:
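HepaRG, 48 h exposure, top 100 uM, half-log 8-point series, 0.5% DMSO vehicle, duplicates. Readout: GADD45G transcript by qRT-PCR (Fluidigm array), housekeeping-normalised (ACTB/GAPDH/POLR2A). Bidirectional curve fit vs DMSO baseline.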

Read-out in test [10]: Glutamate-cysteine ligase regulatory (GCLM), GCLM (gene 2730)
The experiment in a line: LTEA_HepaRG_GCLM: Life Technologies and Expression Analysis (LTEA) Assay for Glutamate-cysteine ligase regulatory (GCLM) using HepaRG (AID 2283500). Summed up: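 Human liver HepaRG cultures receive test chemicals for 48 hours at up to 100 uM in 0.5% DMSO. GCLM expression is measured by qRT-PCR and analysed for increases or decreases against vehicle.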

Read-out in test [11]: Glutathione S-transferase M3 (GSTM3), GSTM3 (gene 2947)
The experiment in a line: LTEA_HepaRG_GSTM3: Life Technologies and Expression Analysis (LTEA) Assay for Glutathione S-transferase M3 (GSTM3) using HepaRG (AID 2283501). In a few lines:
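qRT-PCR read-out of GSTM3 transcript, normalized to three housekeeping genes, from human HepaRG cells after 48 h chemical exposure. Eight-point half-log series, top 100 uM, 0.5% DMSO vehicle; gain or loss fitted relative to DMSO baseline.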

Read-out in test [12]: Heat shock 70 kDa protein 1 (HSPA1A), gene 3303
Put plainly: LTEA_HepaRG_HSPA1A: Life Technologies and Expression Analysis (LTEA) Assay for Heat shock 70 kDa protein 1 (HSPA1A) using HepaRG (AID 2283502). In a few lines: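 HSPA1A induction in human HepaRG liver cells is measured after 48 h of chemical treatment (100 uM maximum, 0.5% DMSO vehicle). Expression comes from qRT-PCR normalized to endogenous controls.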

Read-out in test [13]: Hypoxia-inducible factor 1-alpha (Homo sapiens) (UniProt Q16665)
Put plainly: LTEA_HepaRG_HIF1A: Life Technologies and Expression Analysis (LTEA) Assay for Hypoxia-inducible factor 1 (HIF1A) Trancription factor using HepaRG (AID 2283503). Summed up: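 HepaRG, 48 h exposure, 8-pt half-log series from 100 uM, 0.5% DMSO vehicle, duplicates. Readout: HIF1A transcript by qRT-PCR (Fluidigm array), housekeeping-normalised. Bidirectional curve fit vs DMSO baseline.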

Read-out in a further test: HGF (gene 3082)
Put plainly: LTEA_HepaRG_HGF: Life Technologies and Expression Analysis (LTEA) Assay for Hepatocyte Growth Facto (HGF) using HepaRG (AID 2283505). Summed up:
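HepaRG, 48 h dosing, 8-pt half-log series from 100 uM in 0.5% DMSO, duplicates. Readout: TaqMan qRT-PCR of HGF mRNA, housekeeping-normalized; bidirectional curve fit vs DMSO baseline.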

Read-out in test [14]: Intercellular Adhesion Molecule 1 (ICAM1), ICAM1 (gene 3383)
The experiment in a line: LTEA_HepaRG_ICAM1: Life Technologies and Expression Analysis (LTEA) Assay for Intercellular Adhesion Molecule 1 (ICAM1) using HepaRG (AID 2283507). In a few lines:
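HepaRG, 48 h exposure, 8-pt half-log series from 100 uM, 0.5% DMSO vehicle, duplicates. Readout: TaqMan qRT-PCR mRNA, housekeeping-normalized (ACTB/GAPDH/POLR2A). Bidirectional curve fit vs DMSO baseline.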

Read-out in test [15]: Insulin-like growth factor-binding protein 1 (IGFBP1), IGFBP1 (gene 3484)
Put plainly: LTEA_HepaRG_IGFBP1: Life Technologies and Expression Analysis (LTEA) Assay for Insulin-like growth factor-binding protein 1 (IGFBP1) using HepaRG (AID 2283508). In a few lines: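 qRT-PCR mRNA read-out (TaqMan, Fluidigm array), normalised to three housekeeping genes; HepaRG cells, 48 h exposure, 8-pt half-log series from 100 uM, 0.5% DMSO vehicle; bidirectional curve fit vs DMSO baseline.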

Read-out in test [16]: Interleukin 6 (IL6), IL6 (gene 3569)
The experiment in a line: LTEA_HepaRG_IL6: Life Technologies and Expression Analysis (LTEA) Assay for Interleukin 6 (IL6) using HepaRG (AID 2283509). Summed up: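 HepaRG cells exposed in duplicate for 48 h to eight half-log concentrations, top 100 uM, in 0.5% DMSO serum-free induction medium. mRNA measured by qRT-PCR, normalized to ACTB, GAPDH and POLR2A. Bidirectional fit versus DMSO.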

Read-out in test [17]: 3-Hydroxy-3-Methylglutaryl-CoA Synthase 2 (HMGCS2), HMGCS2 (gene 3158)
Put plainly: LTEA_HepaRG_HMGCS2: Life Technologies and Expression Analysis (LTEA) Assay for 3-Hydroxy-3-Methylglutaryl-CoA Synthase 2 (HMGCS2) using HepaRG (AID 2283504). In a few lines:
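qRT-PCR read-out of HMGCS2 transcript, normalised to three housekeeping genes, in HepaRG cells after 48 h chemical exposure. Eight-point curves from 100 uM, half-log dilutions, 0.5% DMSO vehicle; gain or loss fitted relative to DMSO baseline.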

Read-out in test [18]: Insulin Like Growth Factor 1 (IGF1), IGF1 (gene 3479)
Put plainly: LTEA_HepaRG_IGF1: Life Technologies and Expression Analysis (LTEA) Assay for Insulin Like Growth Factor 1 (IGF1) using HepaRG (AID 2283506). Summed up:
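Using human HepaRG liver cells, IGF1 transcript induction or suppression is measured 48 h after dosing across eight concentrations capped at 100 uM. Values derive from bidirectional concentration-response fitting with DMSO as baseline.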

The source made the active and inactive calls. The calls were made as follows: active = hit-call score of the fitted dose curve at least 0.9, where 1 is the maximum; inactive = score below 0.9.

Chain of Hypoxia-inducible factor 1-alpha (Homo sapiens) (Q16665 whole entry, looked up): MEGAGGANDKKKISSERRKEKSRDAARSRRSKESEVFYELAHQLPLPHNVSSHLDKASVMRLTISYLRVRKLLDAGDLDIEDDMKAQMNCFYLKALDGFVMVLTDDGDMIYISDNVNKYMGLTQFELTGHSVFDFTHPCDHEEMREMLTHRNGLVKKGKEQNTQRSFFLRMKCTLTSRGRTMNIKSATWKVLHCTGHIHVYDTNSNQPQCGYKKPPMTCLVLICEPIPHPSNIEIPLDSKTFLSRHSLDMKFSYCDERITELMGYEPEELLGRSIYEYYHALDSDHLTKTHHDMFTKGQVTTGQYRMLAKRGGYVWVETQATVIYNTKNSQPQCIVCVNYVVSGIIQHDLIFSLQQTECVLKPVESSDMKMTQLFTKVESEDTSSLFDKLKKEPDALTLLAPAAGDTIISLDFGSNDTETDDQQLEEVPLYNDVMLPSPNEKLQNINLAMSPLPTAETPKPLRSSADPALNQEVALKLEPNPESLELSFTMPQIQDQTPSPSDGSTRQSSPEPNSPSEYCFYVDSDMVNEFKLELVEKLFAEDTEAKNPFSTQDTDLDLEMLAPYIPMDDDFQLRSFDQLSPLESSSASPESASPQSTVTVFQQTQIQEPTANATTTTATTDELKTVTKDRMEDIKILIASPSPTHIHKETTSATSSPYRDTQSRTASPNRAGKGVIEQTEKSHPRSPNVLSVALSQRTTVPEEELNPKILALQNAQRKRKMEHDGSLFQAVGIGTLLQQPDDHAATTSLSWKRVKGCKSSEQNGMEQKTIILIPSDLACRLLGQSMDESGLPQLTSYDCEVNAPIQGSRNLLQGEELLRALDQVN
Chain of Cytochrome P450 3A7 (Homo sapiens) (P24462 whole entry, looked up): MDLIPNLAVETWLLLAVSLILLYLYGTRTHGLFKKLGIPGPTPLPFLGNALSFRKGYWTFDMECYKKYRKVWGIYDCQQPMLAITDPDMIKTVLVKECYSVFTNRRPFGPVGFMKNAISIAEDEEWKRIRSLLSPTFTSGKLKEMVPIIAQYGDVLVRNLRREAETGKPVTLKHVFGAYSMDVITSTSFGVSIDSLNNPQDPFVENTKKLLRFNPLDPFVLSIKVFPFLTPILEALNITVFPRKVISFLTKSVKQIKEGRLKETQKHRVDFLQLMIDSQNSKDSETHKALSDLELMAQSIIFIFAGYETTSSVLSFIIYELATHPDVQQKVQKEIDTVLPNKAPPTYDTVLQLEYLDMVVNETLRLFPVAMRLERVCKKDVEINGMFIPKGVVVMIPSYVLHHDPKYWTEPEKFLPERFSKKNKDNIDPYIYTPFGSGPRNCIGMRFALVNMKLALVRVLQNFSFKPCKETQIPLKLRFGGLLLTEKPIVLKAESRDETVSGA

Broadly, the AC50 is the midpoint of the concentration-response curve, whichever way the signal moves. Take `CSc1ccc(Oc2ccc(S(N)(=O)=O)cc2CN(C)C)cc1C`: the outcome (in test [1]; in test [2]; in test [3]; with CYP3A5 (gene 1577); in test [4]; in [6]) was inactive. The outcome in [7], in test [8], in test [10], in test [11], in test [12] and in test [13] was inactive. Further, the result (in the test with HGF (gene 3082); in test [14]) was inactive. Also, the AC50 in [5] is 85.1 µM (active); in test [9], 50 µM (active); in test [15] it was 69.7 µM (active); in test [16], 88.2 µM (active).

Regarding `CO[C@@H]1COCC[C@@H]1N[C@@H]1CC[C@@](C(=O)N2CCc3ncc(C(F)(F)F)cc3C2)(C(C)C)C1`, the outcome (in test [1]; in test [2]; in test [3]; with CYP3A5 (gene 1577); in [4]; in test [5]) was inactive. Further, the compound was called inactive in test [6], in [7], in [8], in test [9], in test [10] and in test [11]. Besides, the compound was called inactive (in test [12]; in [13]; in test [17]; with HGF (gene 3082); in test [14]; in test [15]). Moreover, in test [16], the result was inactive.

In the case of `CCN(CC)CCOc1ccc(C(=C(Cl)c2ccccc2)c2ccccc2)cc1`, the AC50 in test [1] is 81.3 µM (active); in test [2], 67.8 µM (active); in test [5], 13.3 µM (active); in [6] it was 13.3 µM (active); in test [7] it was 78.6 µM (active); in test [10], 78 µM (active). Further, the AC50 in test [17] is 29.2 µM (active); in test [18], 13.3 µM (active); in test [14], 77.1 µM (active); in [15], 61.2 µM (active); in test [16], 81.8 µM (active). The compound was classed as inactive (in [3]; with CYP3A5 (gene 1577); in test [4]; in [8]; in test [9]; in test [12]). Moreover, the compound was called inactive (in test [13]; with HGF (gene 3082)).

`O=NO`: the outcome (in test [1]; in test [2]; in [3]; in the test with CYP3A5 (gene 1577); in test [4]; in [5]) was inactive. Moreover, the compound was called inactive in test [6], in test [7], in [8], in test [9], in test [10] and in test [11]. Besides, the outcome (in test [12]; in test [13]; in test [17]; with HGF (gene 3082); in test [18]; in test [14]) was inactive. The compound was classed as inactive in test [15] and in test [16].

On to `O=C(O)c1[nH]n(-c2ccc(S(=O)(=O)O)cc2)c(=O)c1N=Nc1ccc(S(=O)(=O)O)cc1`, for which the outcome (in [1]; in test [2]; in [3]; in the test with CYP3A5 (gene 1577); in test [4]; in [5]) was inactive. Besides, the compound was called inactive in [6], in test [7], in test [8], in [9], in test [10] and in test [12]. For the same compound, the compound was called inactive (in [13]; in the test with HGF (gene 3082); in test [14]; in test [15]; in test [16]).

Take `Oc1ccccc1O`: the outcome (in [1]; in test [2]; in test [3]; with CYP3A5 (gene 1577); in [4]; in [5]) was inactive. Besides, the compound was classed as inactive in [6], in test [7], in test [8], in test [9], in test [10] and in test [11]. In addition, the compound was classed as inactive (in test [12]; in test [17]; in the test with HGF (gene 3082); in test [18]; in [14]; in test [15]). In test [16], the call was inactive.

For the origin of these results see PubChem BioAssay (EPA / NIEHS).
